SMN2 splice up: qHTS Assay for Enhancers of SMN2 Splice Variant Expression; HEK293 SMN2-luciferase splicing reporter, luminescence, 30-36 h; Potency, µM (titrated, usually from 46.1 µM), for the others: at the highest dose activity change, positive = activation, most hits filed as activators; hit rate 2.8% among 210,000; note: % of control where 0% means no effect; nearly all actives have a fitted effect of over 55% in size
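HEK293 cells carry an SMN2 minigene-luciferase reporter in which exon 7 inclusion puts luciferase in frame. Cells were seeded at 2000 cells/well, attached for 10-12 hours, then exposed to compounds for 30-36 hours at 37C before ONE-Glo luminescence.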
Rab9 prom act: qHTS Assay for Rab9 Promoter Activators; hit rate 2.8% among 320,000; AID 485297, 2010; Potency, µM (series often up to 9.22 µM), for inactives: at the highest dose activation, negative = inhibition, actives largely listed as activators; Huh7 Rab9 promoter-luciferase reporter, luminescence, 24 h; note: % of control where 0% means no effect; nearly all actives have a fitted effect of over 60% in size
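Huh7 cells stably carrying Rab9 promoter–luciferase reporter, plated 1500 cells/well, compound added after 2 h and incubated 24 h at 37 °C; luciferase luminescence then read after 10 min with detection reagent.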
NPC1 promoter act: qHTS Assay for NPC1 Promoter Activators | Huh7 NPC1 promoter luciferase reporter, 24 h | Potency, µM (doses to about 9.22 µM), for inactives: top-dose activation, most hits filed as activators | hit rate 2.4% among 320,000 | AID 485313, 2010; note: % of control where 0% means no effect; nearly all actives have a fitted effect of over 60% in size
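Luciferase expression driven by the NPC1 promoter was measured in stably transfected Huh7 cells after a 24 h compound incubation, using a luciferase reagent and a luminescence read.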
FLuc modulator: qHTS profiling assay for firefly luciferase inhibitor/activator using purifed enzyme and Km concentrations of substrates (counterscreen for miR-21 project); Luciferin 4-monooxygenase (Photinus pyralis), P08659; purified FLuc, Km substrates, luminescence inhibition; Potency, µM (top dose mostly 57.5 µM), without a hit: at the highest dose activity change, negative = inhibition, actives largely listed as inhibitors; hit rate 6.9% among 360,000;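 note: plate controls were vehicle for no effect and reference inhibitor for full effect; nearly all actives have a fitted effect of over 55% in size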
Target sequence (P08659 whole entry, looked up): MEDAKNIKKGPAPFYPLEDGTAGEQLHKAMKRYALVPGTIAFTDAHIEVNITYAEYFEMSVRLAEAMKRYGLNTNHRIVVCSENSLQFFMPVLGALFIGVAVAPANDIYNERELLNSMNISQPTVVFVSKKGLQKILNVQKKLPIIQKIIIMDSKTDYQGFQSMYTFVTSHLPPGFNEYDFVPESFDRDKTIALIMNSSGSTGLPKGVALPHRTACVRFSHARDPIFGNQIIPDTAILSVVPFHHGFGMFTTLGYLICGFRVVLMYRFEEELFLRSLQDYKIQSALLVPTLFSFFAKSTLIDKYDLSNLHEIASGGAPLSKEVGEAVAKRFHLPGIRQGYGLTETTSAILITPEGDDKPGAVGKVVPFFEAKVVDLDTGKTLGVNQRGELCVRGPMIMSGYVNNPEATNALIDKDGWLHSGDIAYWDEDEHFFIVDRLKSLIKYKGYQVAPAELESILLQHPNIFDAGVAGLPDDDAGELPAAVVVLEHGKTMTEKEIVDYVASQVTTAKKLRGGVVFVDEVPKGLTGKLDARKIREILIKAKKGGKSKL
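Biochemical qHTS of compounds, final roughly 60 µM downward over six points, against 10 nM purified firefly luciferase using Km concentrations of substrates (10 uM D-luciferin, 10 uM ATP) in Tris acetate pH 7.5 buffer; luminescence output.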
ELG1 genotoxic: qHTS screen for small molecules that induce genotoxicity in human embryonic kidney (HEK293T) cells expressing luciferase-tagged ELG1 | AID 504466, 2011 | hit rate 1.3% among 330,000 | Potency, µM (highest dose often 46 µM), without a hit: top-dose activity change, positive = activation, hits mostly activators | HEK293T ELG1-luciferase reporter, luminescence, 16 h; note: % of control where 0% means no effect; nearly all actives have a fitted effect of over 60% in size
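Cells (2,000/well) expressing the ELG1-luciferase fusion are dosed by pin tool and kept 16 hr at 37 °C, 5% CO2. Signal comes from ONE-Glo luciferase reagent after 30 min at room temperature.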
Active calls of the source: *; [ ] = another dose, or the depositor's remark. In the library only some 7.4% were active in any assay of this set; here they are far more common. Calls come from the whole dose curve; as a rule, active = well fitted curve in the direction sought with a large enough effect; inconclusive = small, poorly fitted or top-dose-only effect, or another doubt; inactive = no such curve, though single readings can be large; an effect the other way counts as inactive or inconclusive. Potency is the fitted concentration of half-maximal effect.

Screening COc1cccc(/C=N/NC(=O)C(=O)N2CCCC2)c1O returned SMN2 splice up -48%, Rab9 prom act 11%, NPC1 promoter act 7%, FLuc modulator 15µM* and ELG1 genotoxic inconclusive.
For c1ccc(-c2nnc3sc(-c4ccncc4)nn23)cc1 the results were SMN2 splice up 4.5µM*, Rab9 prom act -6%, NPC1 promoter act -1%, FLuc modulator -3% and ELG1 genotoxic -7%.
Cc1ccc(-c2csc(-c3nc(-c4ccc(Br)s4)cs3)n2)cc1 was read as SMN2 splice up -1% and FLuc modulator -1%.
Cc1ccc2c(c1)-c1ncc(C(=O)c3cc(Br)ccc3O)cc1CO2 was read as SMN2 splice up 0%, Rab9 prom act -1%, NPC1 promoter act -8%, FLuc modulator -12% and ELG1 genotoxic -13%.
Screening O=C(O)c1ccc(N/N=C/c2ccc(-c3cc(Cl)ccc3Cl)o2)cc1 returned Rab9 prom act inconclusive, NPC1 promoter act inconclusive, FLuc modulator 9.5µM* and ELG1 genotoxic inconclusive.
Screening N#Cc1ccsc1NC(=O)C1=COCCO1 returned Rab9 prom act -2%, NPC1 promoter act 0%, FLuc modulator -1% and ELG1 genotoxic -2%.
For Cc1ccc(S(=O)(=O)Oc2ccc(/C=C3/C(=N)N4C(=NC3=O)SN=C4S(C)(=O)=O)cc2)cc1 the results were Rab9 prom act 5%, NPC1 promoter act 0%, FLuc modulator -8% and ELG1 genotoxic 8%.
COC(=O)N/N=C(C)\C=C\c1ccco1 was read as SMN2 splice up 4%[1.84 µM], Rab9 prom act 0%, NPC1 promoter act -3%, FLuc modulator -2% and ELG1 genotoxic 7%.
C=CCCCCCCCCCCC/C=C/C(O)COC(C)=O (stereo not given) was read as SMN2 splice up -60%.
`Cc1ccc2nc(NC(=O)C3CC3C)sc2c1` (stereo not given) gave Rab9 prom act inconclusive, NPC1 promoter act 1.1µM*, FLuc modulator 5.4µM* and ELG1 genotoxic 13%.
O=C(Nc1ccc(Cn2cccn2)cc1)c1ccc(COc2ccccc2Br)cc1 was read as SMN2 splice up -43%, Rab9 prom act -5%, NPC1 promoter act 9%, FLuc modulator 17µM* and ELG1 genotoxic -6%.
O=C(Nc1ccc(NC(=O)c2cccs2)cc1)c1ccc(Cl)cc1 was read as SMN2 splice up -5% and FLuc modulator -2%.
`COc1ccccc1C(=O)N1CCC(c2c[nH]c3ccccc23)(c2c[nH]c3ccccc23)CC1` gave SMN2 splice up inconclusive and FLuc modulator -2%.
Screening CCC(=O)Nc1cccc(-c2cnc3ccccc3n2)c1 returned SMN2 splice up 19%, Rab9 prom act inconclusive, NPC1 promoter act inconclusive, FLuc modulator 19µM* and ELG1 genotoxic inconclusive.
`Cc1nc2sc(-c3ccccc3)cc2c(=O)n1-n1cccc1` gave Rab9 prom act 1.6µM*, NPC1 promoter act 1.3µM*, FLuc modulator 7.6µM* and ELG1 genotoxic inconclusive.
For COC(=O)N=Nc1c(O)[nH]c2ccc(Br)cc12 the results were Rab9 prom act 14%, NPC1 promoter act 12%, FLuc modulator -8% and ELG1 genotoxic -5%.
`CC(C)Nc1ncnc2c1cnn2-c1ccccc1` gave SMN2 splice up 0.63µM*, Rab9 prom act 0.35µM*, NPC1 promoter act 1.4µM*, FLuc modulator 2.4µM* and ELG1 genotoxic inconclusive.
For S=C(NC1CCCCC1)N1CCc2[nH]c3ccccc3c2C1 the results were Rab9 prom act -10%, NPC1 promoter act -4%, FLuc modulator 24µM* and ELG1 genotoxic 10%.
`O=C(Cc1ccc(F)cc1)Nc1nnc(SCC(=O)NC2CCCC2)s1` gave SMN2 splice up 3%, Rab9 prom act -10%, NPC1 promoter act -3%, FLuc modulator -2% and ELG1 genotoxic inconclusive.
For COc1ccc(-c2nnc(SCc3ccccn3)n2C)cc1 the results were SMN2 splice up 23%, Rab9 prom act inconclusive, NPC1 promoter act 24%, FLuc modulator inconclusive and ELG1 genotoxic inconclusive.
Screening CC(=O)N1CCOc2cc(S(=O)(=O)Nc3cccc(C(F)(F)F)c3)c(Cl)cc21 returned Rab9 prom act -3%, NPC1 promoter act -3% and FLuc modulator -1%.
For CCn1ncc(C(=O)Nc2cccc(Cl)c2)c1C the results were SMN2 splice up 13µM*, Rab9 prom act inconclusive, NPC1 promoter act 3%, FLuc modulator 9.5µM* and ELG1 genotoxic inconclusive.
For CC1(c2ccccn2)Nc2ccccc2-c2nc3ccccc3n21 (stereo not given) the results were SMN2 splice up -9%, Rab9 prom act 0%, NPC1 promoter act -6%, FLuc modulator inconclusive and ELG1 genotoxic -3%.
O=C(COC(=O)c1ccc(F)c(S(=O)(=O)N2CCOCC2)c1)NCCc1ccc(F)cc1 was read as ELG1 genotoxic 0%.
CC(C)(C)C(=O)OCc1nc(-c2ccc(C(F)(F)F)cc2)cs1 was read as Rab9 prom act 0%, NPC1 promoter act -4%, FLuc modulator 15µM* and ELG1 genotoxic 4%.
For COc1ccc(Nc2nc3ccccc3s2)cc1 the results were SMN2 splice up 10µM*, Rab9 prom act 1.4µM*, NPC1 promoter act 2.5µM*, FLuc modulator 5.4µM* and ELG1 genotoxic inconclusive.
`CNc1snc(C)c1C(=O)OC(C)C(=O)Nc1ccccc1` (stereo not given) gave Rab9 prom act -8%, NPC1 promoter act -2%, FLuc modulator 4% and ELG1 genotoxic -1%.
`O=C(Nc1ccc2oc(-c3ccccc3F)nc2c1)c1ccc2c(c1)OCCO2` gave SMN2 splice up -39%, Rab9 prom act 21%, NPC1 promoter act 14%, FLuc modulator 6.7µM* and ELG1 genotoxic -16%.
For CC(NC(=O)c1cc2ccccn2n1)c1ccccc1 (stereo not given) the results were FLuc modulator 0%.
Screening c1ccc(C2Nc3ccccc3-c3nc4ccccc4n32)cc1 (stereo not given) returned SMN2 splice up 26%, Rab9 prom act 6%, NPC1 promoter act 3%, FLuc modulator 21µM* and ELG1 genotoxic inconclusive.
O=C(O)CN1C(=O)/C(=C/c2ccc(SCc3ccccc3)o2)SC1=S was read as SMN2 splice up 15%, Rab9 prom act -2%, NPC1 promoter act -4%, FLuc modulator 19µM* and ELG1 genotoxic 1%.
CCc1ccc(C(=O)c2cn(CC(=O)Nc3cc(OC)ccc3OC)c3nc(C)ccc3c2=O)cc1 was read as FLuc modulator -6%.
`Cc1ccc(C(=O)Nc2nccc(-c3cccs3)n2)cc1` gave SMN2 splice up 14%, Rab9 prom act 17%, NPC1 promoter act 29%, FLuc modulator 13µM* and ELG1 genotoxic 3%.
`CCOC(=O)C1=C(c2ccccc2)NC(=O)NC1c1ccsc1` (stereo not given) gave Rab9 prom act 5%, NPC1 promoter act 0%, FLuc modulator 4% and ELG1 genotoxic -2%.

Screening results (PubChem)
